Screening data: PubChem, National Center for Advancing Translational Sciences (NCATS)
Giardia FBPA inh: inhibitors of Giardia lamblia fructose-1,6-bisphosphate aldolase. purified Giardia FBPA. 0.71% of 290,000 active. Potency, µM (top dose mostly 59.6 µM), for the others: at the highest dose activity, negative = inhibition, most hits filed as inhibitors. A8B2U2; further: potency means the concentration at half of the fitted maximal effect; on the % scale 0 is the no-effect control and ±100 the full control effect; nearly all actives have a fitted effect of over 55% in size
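Giardia FBPA (40 nM reagent) was preincubated 10 min at RT with compound (up to 57.5 uM final), then substrate plus GAPDH/TPI/NAD/arsenate coupling system with diaphorase/resazurin was added; resorufin fluorescence (525/598 nm) was read after 20 min.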
RE007 growth inh: less growth of the S. pombe RE007 Vpr strain | Potency, µM (top dose mostly 92.2 µM), for inactives: at the highest dose activity change, negative = less growth, most hits filed as inhibitors | 0.21% of 360,000 active | AID 651644 | S. pombe RE007 Vpr strain, BacTiter-Glo ATP luminescence, 24 h; active means well fitted falling curve with a large enough effect; inconclusive means small, poorly fitted or top-dose-only effect; inactive means no such curve, though single readings can be large or run the other way; further: potency means the concentration at half of the fitted maximal effect; on the % scale 0 is the no-effect control and ±100 the full control effect; nearly all actives have a fitted effect of over 50% in size
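Fission yeast strain RE007, carrying one chromosomally integrated HIV-1 vpr copy, was seeded at OD 0.01 in PMG+AL medium with 23 nL pinned compound. After 24 h at 30 °C and 99% humidity, viability was read by BacTiter-Glo luminescence.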
LmPK inh: LmPK (Leishmania mexicana) enzyme inhibition; Potency, µM (highest dose often 57.5 µM), for the others: at the top dose activity change, negative = inhibition, hits mostly inhibitors; purified LmPK, Kinase-Glo ATP luminescence, 1 h; 0.37% of 290,000 active; Q27686; further: potency means the concentration at half of the fitted maximal effect; on the % scale 0 is the no-effect control and ±100 the full control effect
Target sequence (Q27686 whole entry, looked up): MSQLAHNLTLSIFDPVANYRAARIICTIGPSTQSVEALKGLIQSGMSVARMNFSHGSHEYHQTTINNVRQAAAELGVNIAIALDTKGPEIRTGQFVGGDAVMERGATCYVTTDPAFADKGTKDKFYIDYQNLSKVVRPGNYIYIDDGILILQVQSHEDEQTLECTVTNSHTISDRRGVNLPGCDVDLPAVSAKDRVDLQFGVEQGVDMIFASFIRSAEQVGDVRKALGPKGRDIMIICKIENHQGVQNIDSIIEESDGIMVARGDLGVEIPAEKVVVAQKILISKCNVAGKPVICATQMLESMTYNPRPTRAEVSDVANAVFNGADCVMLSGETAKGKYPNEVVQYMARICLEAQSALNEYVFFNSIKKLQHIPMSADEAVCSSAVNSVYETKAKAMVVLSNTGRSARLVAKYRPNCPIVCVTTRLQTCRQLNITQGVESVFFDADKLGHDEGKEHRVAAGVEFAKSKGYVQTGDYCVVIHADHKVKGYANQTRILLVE
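qHTS format; LmPK 0.1 nM; substrates PEP 0.5 mM and ADP 0.1 mM. One-hour room-temperature incubation, then coupled luciferase luminescence; 0.5 nM enzyme wells mark activation.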
Cycloheximide cs: counter-screen hit for Shiga toxin inhibitors, cycloheximide. AID 2314. 12% of 300,000 active. max response, %. cell reporter, cycloheximide protein synthesis inhibition counterscreen; in the data active means max response mostly above about 13%, no sharp cut-off; inactive means mostly below about 14%; further: read at 38.3 µM for the half of the compounds with a filed dose; 0% is about no effect
Shiga toxin inh: Shiga toxin inhibition; Vero cells, Shiga toxin protein synthesis inhibition reporter; inhibition, % at 38.7 µM; 9.2% of 290,000 active; AID 2315; in the data active means inhibition mostly above about 28%, no sharp cut-off; inactive means mostly below about 43%; further: 0% is about no effect
Tb PYK inh: inhibitors of Trypanosoma brucei pyruvate kinase. Q57TT1. TbPYK enzyme, Kinase-Glo Plus ATP luminescence, 45 min. Potency, µM (top dose mostly 76.8 µM), inactives show top-dose activity, negative = inhibition, usual class: inhibitors. 0.12% of 410,000 active. AID 624173; further: potency means the concentration at half of the fitted maximal effect; on the % scale 0 is the no-effect control and ±100 the full control effect; nearly all actives have a fitted effect of over 50% in size
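Quantitative HTS: titrated library compounds versus trypanosomal pyruvate kinase in TEA buffer (pH 7.2) containing KCl, MgCl2, BSA and Tween-20. Reactions were initiated with ADP, 130 uM final. Kinase-Glo Plus luminescence was read after 45 min at RT.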
Active calls of the source: *; [ ] = another dose, or the depositor's remark. The full list was thinned out, with hits kept by preference. Unless noted, the call rests on the fitted dose curve; in most records, active means well fitted curve in the direction sought with a large enough effect; inconclusive means small, poorly fitted or top-dose-only effect, or another doubt; inactive means no such curve, though single readings can be large; an effect the other way counts as inactive or inconclusive.

Screening O=C(COc1ccccc1F)OCc1cc(=O)n2nc(C3CC3)sc2n1 returned Tb PYK inh -1%.
For C=CC[C@@H]1C=C[C@H](O/N=C2\c3cc(OC)ccc3O[C@H](c3cccc(OC)c3)[C@H]2O)[C@H](CO)O1 the results were Giardia FBPA inh -1%[12.9 µM].
`O=C(/C=C/c1c(Cl)cccc1Cl)N1CCOCC1` gave Giardia FBPA inh -5%, RE007 growth inh 21%, LmPK inh 5%, Cycloheximide cs 15 and Tb PYK inh -2%.
Screening CCc1nc2cc3sc(CC)nc3cc2s1 returned Giardia FBPA inh -11%, RE007 growth inh -5%, LmPK inh 0%, Cycloheximide cs 25*, Shiga toxin inh 74* and Tb PYK inh 6%.
COc1cc(/C=N\NC(=O)c2ccc(Cn3nc([N+](=O)[O-])c(Cl)c3C)o2)ccc1O was read as Giardia FBPA inh 4%, RE007 growth inh 20%, LmPK inh 4%, Cycloheximide cs -2, Shiga toxin inh -8 and Tb PYK inh -10%.
Screening CCOc1ccc(CNC(=O)CCCn2c(=O)c3cccn3c3cccnc32)cc1 returned Tb PYK inh -5%.
CCc1ccc2nc(N(Cc3cccnc3)C(=O)c3cccs3)sc2c1 was read as Tb PYK inh 3%.
CCC(=O)Nc1sc2c(c1C#N)CCCCC2 was read as Giardia FBPA inh -7%, RE007 growth inh -19%, LmPK inh 0%, Cycloheximide cs 36*, Shiga toxin inh 72* and Tb PYK inh 4%.
`Cc1ccc(C)c(CNC(=O)c2ccc3c(c2)nc2n3CCCCC2)c1` gave Tb PYK inh -3%.
COc1ccc(S(=O)(=O)Cc2ccc(C(=O)N3CCN(c4cc(Cl)ccc4C)CC3)o2)cc1 was read as Giardia FBPA inh 1%, RE007 growth inh -1%, LmPK inh 11%, Cycloheximide cs -5, Shiga toxin inh -19 and Tb PYK inh 3%.
For c1cc2c(cc1Nc1nc(-c3ccc4c(c3)OCO4)cs1)OCCO2 the results were Giardia FBPA inh -25%, RE007 growth inh 27%, LmPK inh -1%, Cycloheximide cs 64*, Shiga toxin inh 78* and Tb PYK inh -9%.
For Cc1ccc(NC(=O)c2ccc(NC(=O)c3ccccc3)cc2)cc1C the results were RE007 growth inh 10%, LmPK inh -7%, Cycloheximide cs 46*, Shiga toxin inh 56* and Tb PYK inh -4%.
COc1ccc(-n2ncc3c(NCc4cccs4)ncnc32)cc1 was read as Giardia FBPA inh -27%, RE007 growth inh -2%, LmPK inh -2%, Cycloheximide cs 38*, Shiga toxin inh 145* and Tb PYK inh -10%.
COc1ccc(NC(=O)N2CC3(CCN(C(=O)c4cnccn4)CC3)C2)cc1 was read as Giardia FBPA inh 0% and Tb PYK inh 6%.
Screening COC(=O)c1nc2ccc(N3CCOCC3)cc2c(C)c1C(=O)OC returned Giardia FBPA inh 7.9µM*, RE007 growth inh -7%, LmPK inh 2%, Cycloheximide cs 22, Shiga toxin inh 57* and Tb PYK inh -3%.
Screening CCCn1c(C)nc2c(N(C)CCN(C)C)nc(C)nc21 returned Giardia FBPA inh 2%.
Cc1cc(N)n(-c2ccccc2C)n1 was read as Giardia FBPA inh -5%, RE007 growth inh 21%, LmPK inh 1%, Cycloheximide cs -9, Shiga toxin inh -5 and Tb PYK inh 2%.
For O=C(CCCn1c(=O)c2cccn2c2cccnc21)NCc1ccccc1Br the results were Tb PYK inh 1%.
Cc1ccc(NC(=O)[C@@H](CC(C)C)NC(=O)[C@@H]2Cc3ccccc3CN2)cc1 was read as Giardia FBPA inh 4%, RE007 growth inh -15%, LmPK inh -1%, Cycloheximide cs 28, Shiga toxin inh 61* and Tb PYK inh -5%.
`c1ccc2c(c1)NC1(CCCCCC1)n1c-2nc2ccccc21` gave Giardia FBPA inh -7%, RE007 growth inh -6%, LmPK inh -14%, Cycloheximide cs 34*, Shiga toxin inh 77* and Tb PYK inh 3%.
Fc1ccc(CSc2nnc(-c3ccco3)o2)cc1 was read as Giardia FBPA inh 0%, RE007 growth inh -8%, LmPK inh -11%, Cycloheximide cs 46*, Shiga toxin inh 59* and Tb PYK inh 0%.
Screening COc1cc(NC(=O)c2cc3c(Cl)nc4ccccc4c3s2)cc(OC)c1OC returned Giardia FBPA inh -7%, RE007 growth inh 17%, LmPK inh 0%, Cycloheximide cs 6, Shiga toxin inh -12 and Tb PYK inh -2%.
C/C(=N\Nc1nccnc1Cl)c1ccc(Cl)c(Cl)c1 was read as Giardia FBPA inh inconclusive, RE007 growth inh -5%, LmPK inh -1%, Cycloheximide cs 29* and Tb PYK inh 4%.
CCOC(=O)c1ccc(N2C(=O)C3CC=CCC3C2=O)cc1 (configuration not stated) was read as Giardia FBPA inh 0%, RE007 growth inh 18%, LmPK inh -2%, Cycloheximide cs 19*, Shiga toxin inh 21 and Tb PYK inh -1%.
For Cc1ccc2ccccc2c1COC(=O)c1nonc1N the results were Giardia FBPA inh 5%, RE007 growth inh 14%, LmPK inh 2%, Cycloheximide cs -2, Shiga toxin inh -12 and Tb PYK inh -8%.
`CCC(C(=O)OCc1cc(=O)n2nc(C)sc2n1)c1ccccc1` (configuration not stated) gave Tb PYK inh 4%.
For Cc1nc(-c2ccccc2)sc1-c1ccc(SCC(=O)NCc2ccccc2Cl)nn1 the results were Tb PYK inh -8%.
`COc1ccc(-c2nnc(-c3cc4ccccc4oc3=O)o2)cc1` gave Giardia FBPA inh 4%, RE007 growth inh -6%, LmPK inh 2%, Cycloheximide cs 10, Shiga toxin inh 15 and Tb PYK inh 4%.
`COc1ccc2nc(NC(=S)N(C)C)sc2c1` gave Giardia FBPA inh 30%, RE007 growth inh -27%, LmPK inh -25%, Cycloheximide cs 47*, Shiga toxin inh 68* and Tb PYK inh -25%.
Cc1ccc(OCc2cc(C(=O)NCCc3cccnc3)no2)cc1C was read as RE007 growth inh -15%, LmPK inh 1%, Cycloheximide cs 36*, Shiga toxin inh 51* and Tb PYK inh -4%.
